Experimental data as given in PubChem BioAssay AID504832 (National Center for Advancing Translational Sciences (NCATS), 2011).
About 18,000 (5.8%) of roughly 310,000 compounds were called active. Not shown: some 22% with an inconclusive outcome. Calls follow the shape of the dose curve; as a rule, active = well fitted inhibition curve with a large enough effect; inconclusive = small, poorly fitted or top-dose-only effect, or another doubt; inactive = no such curve, though single readings can be large or run the other way. This excerpt belongs to a sample that is enriched for actives.

experiment: Primary qHTS for delayed death inhibitors of the malarial parasite plastid, 48 hour incubation; details: P. falciparum luciferase growth in erythrocytes; series mostly up to 28.7 µM; activity change, negative = inhibition: at the top concentration
Summary of the method: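 Here the parasites carry a stable luciferase gene and grow inside erythrocytes in Albumax-based RPMI medium with compound for one erythrocytic cycle. Activity is scored as loss of luminescent signal.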
% is scaled to controls: 0 for no effect and ±100 for the full control effect; potency is read from the fitted curve at half-maximal effect.

| SMILES | activity change, negative = inhibition | Potency |
| --- | --- | --- |
| COc1cccc(NC(=O)C2c3cc(OC)c(OC)cc3C(=O)N(C)C2c2cccnc2)c1 (configuration not stated) |  | 8.28 µM (active) |
| COc1ccc(C2CC(c3ccccc3)=NN2C(=O)COC(=O)COc2ccccc2)cc1 (configuration not stated) | -0.759% (inactive) |  |
| COc1ccc(N2CCN(c3ccc([N+](=O)[O-])cc3Cl)CC2)cc1 | 5.17% (inactive) |  |
| CCOc1ccc(N(C)Cc2cc(=O)oc3ccc(OC)cc23)cc1 | -9.2% (inactive) |  |
| COc1ccccc1/C=N\Nc1cc(C)nc(-n2nc(C)cc2C)n1 |  | 1.65 µM (active) |
| COc1ccc(CNC(=O)C2CCN(C(=O)c3ccccc3)CC2)cc1 | -3.24% (inactive) |  |
| COc1ccc(C2=NS(=O)(=O)N(C)C(C(=O)N3CCCCC3)=C2)cc1 | -6.99% (inactive) |  |
| O=C(CN1CCN(S(=O)(=O)c2ccc(Cl)s2)CC1)N1CCCCC1 | -8.33% (inactive) |  |
| CCOc1ccc(CC(=O)NCCS(=O)(=O)N2CCN(c3ccccc3)CC2)cc1 | -14.8% (inactive) |  |
| Cc1cccc(CCNS(=O)(=O)c2ccc3c(c2)NC(=O)CO3)c1 | 12.1% (inactive) |  |
| Cc1ccccc1N1CCN(C2CCCN(C(=O)c3ocnc3C)C2)CC1 (configuration not stated) | -4.29% (inactive) |  |
| Cc1ccc(C(=O)Nc2nnc(C3=COCCO3)o2)cc1C | -24.4% (inactive) |  |
| COC(=O)C1=C(c2ccc(F)cc2F)C[C@@H]2CC[C@H]1N2C(=O)NC1CC1 | 17.9% (inactive) |  |
| CC(=O)c1ccc(NC(=O)N[C@@H](Cc2ccccc2)C(=O)O)cc1 | -11.8% (inactive) |  |
| COc1ccc(C(C(=O)NC2CCCCC2)N(C(=O)CCl)c2ccccc2Cl)cc1 (configuration not stated) | 0.344% (inactive) |  |
| CC(=O)Nc1ccc(Nc2ncnc3c2nnn3Cc2ccccc2Cl)cc1 | -22.4% (inactive) |  |
| COCCCNC(=O)[C@H]1N2C(=O)c3ccccc3C2SC1(C)C (some centres not stated) | 1.37% (inactive) |  |
| CCOC(=O)CNC(=O)N1c2ccccc2Sc2ccccc21 | 1.41% (inactive) |  |
| COc1cc(/C=C2\CCCc3c2nc2ccccc2c3C(=O)O)cc(Cl)c1O | 7.14% (inactive) |  |
| O=S(=O)(c1ccc(F)cc1)N1CCN(C(=S)NC2CCCC2)CC1 |  | 7.38 µM (active) |
| COC(=O)C1=C(c2c(C)noc2C)C[C@@H]2CC[C@H]1N2C(=O)NCc1ccc2c(c1)OCO2 | -0.217% (inactive) |  |
| NC(=O)COC(=O)c1ccc2c(c1)C(=O)N(Cc1ccco1)C2=O | 13.7% (inactive) |  |
| Cc1ccc(-c2nnn(CC(=O)N(Cc3ccco3)C(C(=O)NC(C)(C)C)c3ccncc3)n2)o1 (configuration not stated) |  | 14.7 µM (active) |
| CCCn1c(SCC(=O)N2CCc3ccccc32)nnc1-c1ccncc1 | 0.223% (inactive) |  |
| O=C(Nc1cccc(-c2nc3ccccc3[nH]2)c1)c1ccc(C(=O)Nc2cccc(-c3nc4ccccc4[nH]3)c2)cc1 |  | 0.37 µM (active) |
| Nc1ccc(Nc2cc(O)c3ncccc3c2)cc1 |  | 10.4 µM (active) |

| SMILES | activity change, negative = inhibition | Potency |
| --- | --- | --- |
| CCCn1c(N)c(C(=O)CSc2nnc(-c3cccnc3)n2-c2ccc(C)cc2C)c(=O)[nH]c1=O |  | 9.28 µM (active) |
| O=C(NCCc1ccc(Cl)cc1)C1CCCN1C(=O)NCc1ccccc1 (configuration not stated) | 8.13% (inactive) |  |
| COc1ccc(-n2c(-c3ccc(OC)c(OC)c3)n[nH]c2=S)cc1 | 11.2% (inactive) |  |
| O=C(NC1CCC(O)CC1)c1ccccc1OCc1ccc(F)cc1 (configuration not stated) | -10.5% (inactive) |  |
| Cc1cccc(NC(=O)c2sc3nc(N4CCOCC4)c4c(c3c2N)CCCC4)c1 | 24.7% (inactive) |  |
| O=C(Cn1nnc(-c2ccc3c(c2)OCO3)n1)NCc1ccco1 | 39.3% (inactive) |  |
| NC(=O)c1oc2ccccc2c1NC(=O)Cc1ccccc1 | -26.8% (inactive) |  |
| O=C(CCl)Nc1ccc(Sc2ccc(NC(=O)CCl)cc2)cc1 |  | 3.29 µM (active) |
| Cc1c(S(=O)(=O)NC(C)c2ccccc2)c(=O)n(C)c(=O)n1C (configuration not stated) | -4.57% (inactive) |  |
| CCc1ccc(C(=O)N2CCN(S(=O)(=O)c3sc(C(=O)O)c(C)c3C(=O)O)CC2)cc1 | -11.1% (inactive) |  |
| COc1ccc(C2CC(c3cccs3)=NN2C(=O)CCC(=O)O)cc1OC (configuration not stated) | -0.475% (inactive) |  |
| Cc1cccc(C(=O)N2CCCC(Nc3ccc(C(C)C)cc3)C2)n1 (configuration not stated) | 18.1% (inactive) |  |
| COc1cccc(N(CC(=O)NC2CCCC2)C(=O)Cn2nnc(-c3ccc(C)cc3)n2)c1 | -15.8% (inactive) |  |
| COc1ccc(OC)c(NC(=O)c2sc3nc(C)cc(C)c3c2N)c1 | 2.23% (inactive) |  |
| O=C(Nc1ccc(NC(=O)c2ccc3c(c2)OCO3)cc1)c1cccc(Cl)c1 | -18.9% (inactive) |  |
| COc1cccc2cc(C(=O)NCc3ccc(C)cc3)c(=N)oc12 | 2.8% (inactive) |  |
| Cc1ccc(Cc2nnc(SCC(=O)Nc3ccccc3C)[nH]c2=O)cc1 | 10% (inactive) |  |
| O=C(NCCCn1ccnc1)c1cc(Br)c(Br)s1 | -13% (inactive) |  |
| CCOC(CNC(=O)C(=O)NCC(c1ccco1)N1CCN(c2ccc(OC)cc2)CC1)OCC (configuration not stated) | 3.86% (inactive) |  |
| CC(=O)NC(Cc1c[nH]c2ccccc12)C(=O)NCCc1ccccc1 (configuration not stated) | -4.66% (inactive) |  |
| O=C(Cn1nnc(-c2ccccc2)n1)NC(=O)NC1CCCC1 | 9.86% (inactive) |  |
| O=C(CSc1nc2ccccc2c(=O)n1CCCO)NC1CC1 | 15.6% (inactive) |  |
| O=C(Nc1cccc(NC(=O)c2cccc(F)c2)c1)c1ccccc1 | 0% [at 0.00184 µM] (inactive) |  |
| Cc1ccc(NC(=O)C2CCCN2C(=O)OCc2ccccc2)cc1C (configuration not stated) | -6.37% (inactive) |  |
| CCCc1cc(=O)oc2c(C)c(OCC(=O)NCc3ccccn3)ccc12 | 4.08% (inactive) |  |
| CCN(C(=O)COC(=O)c1cc(S(=O)(=O)N2CCc3ccccc32)ccc1OC)C1CCS(=O)(=O)C1 (configuration not stated) | -11.5% (inactive) |  |

| SMILES | activity change, negative = inhibition | Potency |
| --- | --- | --- |
| COc1cccc(NC(=O)c2cc(S(=O)(=O)N3CCc4ccccc43)cn2C)c1 | 23.7% (inactive) |  |
| COc1cc(OC)cc(C(=O)NNC(=O)CCOc2ccccc2OC)c1 | 10.8% (inactive) |  |
| COc1cc(/C=C/C(=O)N2c3ccccc3Sc3ccc(C(F)(F)F)cc32)cc(OC)c1OC | -26.5% (inactive) |  |
| Cc1occc1-c1nnc(SCC(=O)NC2(C#N)CCCC2)n1C | 1.05% (inactive) |  |
| Cc1ccc(S(=O)(=O)N2CCC(C(=O)OCC(=O)N(C)c3ccccc3)CC2)cc1C | -32.8% (inactive) |  |
| COc1ccc(S(=O)(=O)N2CCC(C(=O)N3CCCC3)CC2)cc1C | 10.6% (inactive) |  |
| COc1cc(C(C(=O)NC2CCCC2)N(Cc2ccccc2)C(=O)c2snc(C(N)=O)c2N)ccc1O (configuration not stated) | -28.9% (inactive) |  |
| COC(=O)C1=C(c2ccc(C(C)=O)cc2)C[C@@H]2CC[C@H]1N2C(=O)NCCNC(C)=O | 37.2% (inactive) |  |
| c1ccc(CCn2nnnc2CN2CCN(C3CCCC3)CC2)cc1 | 16.5% (inactive) |  |
| Clc1ccc(-n2nnnc2-c2cnc(-c3ccccn3)nc2-c2cccs2)cc1 |  | 3.7 µM (active) |
| COc1ccc(CN(C)C(=O)Cc2ccsc2)c(OC)c1OC |  | 13.1 µM (active) |
| O=C(Nc1cccc(NC(=O)c2ccc(Br)cc2)c1)c1ccccc1 | 38.2% (inactive) |  |
| CCOc1ccc2[nH]c3nc(SCC(=O)NC4CCCC4)nnc3c2c1 | 1.69% (inactive) |  |
| COc1ccc(-c2c(-c3ccc(OC)cc3O)nc(C)nc2C(F)(F)F)cc1 |  | 7.38 µM (active) |
| Nc1nc(SCC(=O)Nc2cc(C(F)(F)F)ccc2Cl)[nH]c(=O)c1NC(=O)c1ccco1 | 42% (inactive) |  |
| COc1cccc(CNC(=O)C2CC(=O)N(C3CCCCCCC3)C2)c1 (configuration not stated) | -13.4% (inactive) |  |
| O=c1c2ccccc2nc(/C=C/c2ccc(F)cc2)n1-c1ccccc1O |  | 13.1 µM (active) |
| O=C(COc1cccc(Cl)c1)NCc1ccccc1 | 10.5% (inactive) |  |
| COC(=O)C1=C(c2ccc3ccccc3c2)C[C@@H]2CC[C@H]1N2C(=O)NCCO | 3.2% (inactive) |  |
| CCCCCn1c(=O)c(C(=O)NCc2ccccc2)c(O)c2ccccc21 |  | 9.28 µM (active) |
| COc1ccccc1-c1nc(SC)n[nH]1 | 40.5% (inactive) |  |
| CCC(=O)N1CCCc2ccccc21 | 0.0597% (inactive) |  |
| Cc1ccc(-c2nn(-c3ccccc3)cc2C(=O)NC2CCC(O)CC2)cc1 (configuration not stated) | 16.7% (inactive) |  |
| O=C(Nc1cn(-c2ccccc2)nc1-c1ccccc1)c1ccccc1 | -6.02% (inactive) |  |
| COc1ccc(C2=NS(=O)(=O)N(C)C(C(=O)NC(C)c3ccccc3)=C2)cc1 (configuration not stated) | 3.81% (inactive) |  |
| COC(=O)C1=C(c2ccc(Cl)c(C(F)(F)F)c2)C[C@@H]2CC[C@H]1N2C(=O)NC1CC1 |  | 14.7 µM (active) |

| SMILES | activity change, negative = inhibition | Potency |
| --- | --- | --- |
| Cc1cccc(N(C(=O)Cn2nnc(-c3ccc(C)o3)n2)C(C(=O)NC2CCCC2)c2ccncc2)c1 (configuration not stated) | 0% (inactive) |  |
| CCN(CC)c1ccc(C2C3CCCCC3(O)CCN2CC(=O)Nc2ccccc2)cc1 (configuration not stated) | 0% (inactive) |  |
| O=C(NCCN1CCCC(O)C1)c1cc(COc2c(F)cccc2F)on1 (configuration not stated) | 15% (inactive) |  |
| COc1ccc(C(C(=O)NC2CCCCC2)N(C(=O)c2snc(C(N)=O)c2N)c2ccccc2OC)cc1 (configuration not stated) |  | 14.7 µM (active) |
| CN(Cc1cnccn1)C(=O)c1cc(COc2cccc(C(F)(F)F)c2)on1 | -2.2% (inactive) |  |
| COc1ccccc1C(=O)NCc1nnc(SC(C)C(=O)Nc2nccs2)n1C (configuration not stated) | 1.13% (inactive) |  |
| O=C(c1ccccc1-c1ccccc1)N1CCOCC1 | 9.71% (inactive) |  |
| COc1ccccc1NC(=O)COC(=O)c1ccccc1SCC(=O)N1CCCC1 | 4.59% (inactive) |  |
| Cc1ccc([N+](=O)[O-])cc1S(=O)(=O)N1CCCN(C)CC1 | 18.6% (inactive) |  |
| COc1ccc(N(CC(=O)N2CCCCCC2)S(=O)(=O)c2ccccc2)cc1 | -24.9% (inactive) |  |
| CC(C)C(c1nnnn1C1CCCC1)N1CCN(c2ccccc2F)CC1 (configuration not stated) | 8.47% (inactive) |  |
| O=S(=O)(c1ccc(Cl)s1)N1CCC2(CC1)OCCO2 | 5.07% (inactive) |  |
| COc1ccc(-c2nnc(SCc3cccnc3)o2)cc1 | -42.2% (inactive) |  |
| C#CCOCCOCCOCCNc1nc(N2CCN(C(=O)CCCCCCCCCCNC(=O)[C@H]([C@@H](C)CC)n3cc(CCCCN=C(N)N)nn3)CC2)nc(N2CCN(C(=O)CCCCCCCCCCNC(=O)[C@H](CO)n3cc(CCCSC)nn3)CC2)n1 |  | 0.329 µM (active) |
| O=C(Nc1cccc(OC(=O)N2CCCCC2)c1)N1CCOCC1 |  | 10.4 µM (active) |
| COc1ccc(F)cc1C(=O)COC(=O)c1n[nH]c(=O)c2ccccc12 | -8.28% (inactive) |  |
| CN(c1ccccc1)S(=O)(=O)c1ccc2[nH]c(=O)[nH]c2c1 | 12% (inactive) |  |
| CCC1=C(OC(=O)N(CC)CC)N2C(=O)OC(=NCC3CC3)[C@]2(C)[C@H]2C1=CC[C@H]1C(=O)N(CC(=O)OC)C(=O)[C@H]12 | 19.4% (inactive) |  |
| OCC[C@H]1C[C@@H](O)[C@H](O)[C@]2(OCCCc3ccccc32)O1 | -27.5% (inactive) |  |
| COC(=O)c1cc(OC)ccc1-c1ccc(OC)cc1 | -17.5% (inactive) |  |
| Cc1cc(CN(C)C(=O)c2cc(COc3ccc(C)c(C)c3)on2)n[nH]1 | 213% (inactive) |  |
| COc1ccc(CNC(=O)CSc2n[nH]c(N)n2)cc1OC | 33.8% (inactive) |  |
| COc1ccc(NC(=O)C2=CC(c3ccc(OC)c(OC)c3)=NS(=O)(=O)N2C)cc1 |  | 14.7 µM (active) |
| O=C(Nc1ncccc1O)c1ccc(C(=O)c2ccccc2)cc1 |  | 0.738 µM (active) |
